Consider 40 compounds from PubChem BioAssay (Tox21).

Unmarked numbers belong to inactive results. Activity calls are given as the source filed them. The call rests on the fitted dose curve; in most records, active means well fitted activation curve with a large enough effect in the signal ratio in the repeat runs (not every such curve was filed as active); inconclusive means weak or mixed curves, or effect the other way; inactive means no such curve, though single readings can be large or run the other way; the % refers to the signal ratio.
On the % scale 0 is the no-effect control and ±100 the full control effect; potency means the concentration at half of the fitted maximal effect.

Sequence of Glucocorticoid receptor (Homo sapiens) (P04150 whole entry, looked up): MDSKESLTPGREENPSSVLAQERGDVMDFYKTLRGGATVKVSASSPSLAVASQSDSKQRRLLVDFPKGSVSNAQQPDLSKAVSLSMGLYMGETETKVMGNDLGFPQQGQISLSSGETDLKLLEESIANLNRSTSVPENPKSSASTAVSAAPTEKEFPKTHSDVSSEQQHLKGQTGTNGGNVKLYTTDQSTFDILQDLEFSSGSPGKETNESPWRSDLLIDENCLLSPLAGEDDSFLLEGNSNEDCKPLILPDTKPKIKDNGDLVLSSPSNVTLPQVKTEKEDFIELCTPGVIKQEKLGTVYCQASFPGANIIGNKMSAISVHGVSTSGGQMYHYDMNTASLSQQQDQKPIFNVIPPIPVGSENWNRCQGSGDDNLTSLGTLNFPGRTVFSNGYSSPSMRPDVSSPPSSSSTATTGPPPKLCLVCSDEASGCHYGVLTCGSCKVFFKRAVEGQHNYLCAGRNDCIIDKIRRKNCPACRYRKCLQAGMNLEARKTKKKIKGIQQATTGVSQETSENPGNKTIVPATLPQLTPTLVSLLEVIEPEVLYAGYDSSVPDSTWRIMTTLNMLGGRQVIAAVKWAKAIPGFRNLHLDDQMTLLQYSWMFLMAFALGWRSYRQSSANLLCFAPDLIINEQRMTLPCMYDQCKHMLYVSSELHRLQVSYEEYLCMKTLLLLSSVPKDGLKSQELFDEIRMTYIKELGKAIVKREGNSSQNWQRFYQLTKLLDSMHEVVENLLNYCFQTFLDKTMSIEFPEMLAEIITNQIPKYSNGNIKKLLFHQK

The target in this assay is Glucocorticoid receptor (Homo sapiens) (UniProt P04150). In words: qHTS assay to identify small molecule agonists of the glucocorticoid receptor (GR) signaling pathway (AID 720691). The note with it: GR-bla HeLa, beta-lactamase reporter ratio, 18 h; activation: at 62.4 µM (top of the series) unless noted. From the text:
U.S. Tox21 Program National Center for Advancing Translational Sciences [NCATS] NIH Chemical Genomics Center [NCGC] U.S. Environmental Protection Agency [EPA] National Institutes of Environmental Health Sciences [NIEHS] National Toxicology Program [NTP] U.S. Food and Drug Administration [FDA] Tox21 Assay Overview: The Glucocorticoid receptor (GR) is one of the members of the nuclear receptor family of ligand-dependent transcription factors. GR plays a critical role in carbohydrate, protein and lipid metabolisms and programmed cell death. CellSensor GR-bla HeLa cell line (Invitrogen) contains a beta-lactamase reporter gene under the control of the glucocorticoid response element stably integrated into HeLa cells, a cervical cancer cell line that expresses glucocorticoid receptor. The activation of the reporter gene under culture conditions can be detected by fluorescence intensity. This cell line has been used to screen the Tox21 10K compound library and to identify the compounds that activate the GR signaling.
Tox21 Assay Protocol Summary: The GR-bla HeLa cells were dispensed at 1500 cells/6 ul/well in 1536-well black wall/clear bottom plates using a Multidrop Combi (ThermoFisher Scientific, Waltham, MA) dispenser. After the assay plates were incubated at a 37 C/5% CO2 incubator for 4 hours, 23 nL of compounds dissolved in DMSO, positive controls or DMSO only was transferred to the assay plate by a pintool station (Kalypsys, San Diego, CA). The plates were incubated at 37 C for 18 hours. After 1 uL of LiveBLAzerTM B/G FRET substrate was added using a Flying Reagent Dispenser (Aurora Discovery, San Diego, CA), the plates were incubated at room temperature for 2 hours, and fluorescence intensity was measured by an Envision plate reader (PerkinElmer, Shelton, CT).
A general note: In qHTS, concentration-response curves come from the screen itself.
Turning to `Nc1cc(C(=O)O)c(O)c(S(=O)(=O)O)c1`, the “activation” value was -1.11%.

Regarding `CCCCCCCC#N`, the “activation” value was 1.21%. On to `O=C(Nc1ccc(S(=O)(=O)N2CCOCC2)cc1)c1cc(Cl)ccc1NS(=O)(=O)c1ccc(Cl)s1`, for which the “activation” value is -4.68%. In the case of `O=C1CCCCCCCCCCCC(=O)OCCO1`, the “activation” value was 0.652%. For `Cc1cccc(C)c1OCC(=O)N[C@@H](Cc1ccccc1)[C@@H](O)C[C@H](Cc1ccccc1)NC(=O)[C@H](C(C)C)N1CCCNC1=O`, the “activation” value was -10.8%.

In the case of `NC(N)=NCCC[C@H](N)C(=O)O`, the “activation” value was -0.168%. Turning to `OC(C#CCN1CCCC1)(c1ccccc1)c1ccccc1`, the “activation” value is -4.18%. For the compound `CNC(=O)CN(CCN(CCN(CC(=O)[O-])CC(=O)NC)CC(=O)[O-])CC(=O)[O-].O.[Gd+3]`, the Potency result is “inactive”. For `O=C(OCCCCCCOC(=O)c1ccccc1)c1ccccc1`, the “activation” value is -2.41%. Consider `CC(C)(O)c1ccc(CNC(=O)c2cccnc2Oc2ccc(F)cc2)cc1`, for which the “activation” value is -3.25%. On to `C=CCOC(=O)CCC1CCCCC1`, for which the “activation” value was -0.0957%. Regarding `CN(C)CCN(Cc1ccccc1)c1ccccn1`, the “activation” value was 0.297%.

For `COc1ccc(C)cc1[N+](=O)[O-]`, the “activation” value was -3.01% [at 79.2 µM].

For `COCC(C)OC(C)=O` (stereo not given), the “activation” value is -1.71%.

As for `S=C([S-])NCCNC(=S)[S-].[Mn+2]`, the “activation” value is -5.24%. Take `CC[N+](C)(CC)CCOC(=O)C(O)(c1ccccc1)C1CCCCC1` (stereo not given): the “activation” value is 0.604%. As to `CCc1cc(C2=C(C(=O)O)N(c3ccccc3C(F)(F)F)S(=O)(=O)c3ccccc32)cc2c1OCO2`, the “activation” value is -7.85%. Still for that read-out and setting: as for `COc1cc(C(=O)OCCCN2CCCN(CCCOC(=O)c3cc(OC)c(OC)c(OC)c3)CC2)cc(OC)c1OC`, the figure is -2.59%.

Turning to `C#Cc1cccc(Nc2ncnc3cc(OCCOC)c(OCCOC)cc23)c1`, the Potency is 26.8 µM [inconclusive] (active). As to `OCCN1CCN(CCCN2c3ccccc3C=Cc3ccccc32)CC1`, the Potency entry was “inactive”. Take `Nc1ncn([C@H]2C[C@H](O)[C@@H](CO)O2)c(=O)n1`: the “activation” value is 0.172%. Regarding `Cc1ncc(CO)c(C=O)c1O`, the “activation” value is -5.65%.

On to `Cc1nn(C)c(Oc2ccccc2)c1/C=N/OCc1ccc(C(=O)OC(C)(C)C)cc1`, for which the “activation” value is 7.32%. Turning to `CN1C[C@H]2c3ccccc3Oc3ccc(Cl)cc3[C@@H]2C1`, the “activation” value was -4.76%. For `CCCCNc1ccc(C(=O)OCCOCCOCCOCCOCCOCCOCCOCCOCCOC)cc1`, the “activation” value is 1.07% [at 29.2 µM]. For `CCC(C)c1cc(C(C)(C)C)c(O)c(C(C)(C)C)c1` (stereo not given), the “activation” value is -0.0008%.

For `CCCCCCCCO[C@@H]1O[C@H](CO)[C@@H](O)[C@H](O)[C@H]1O`, the “activation” value was -3.61%. As to `CCCCc1ncc(/C=C(\Cc2cccs2)C(=O)O)n1Cc1ccc(C(=O)O)cc1`, the “activation” value is 0.125%.

Regarding `CCCn1cnc2c1c(=O)n(CCCCC(C)=O)c(=O)n2C`, the “activation” value was 4.39%. Still for that read-out and setting: as for `CC(C)OC(=O)C(C)N(C(=O)c1ccccc1)c1ccc(F)c(Cl)c1` (stereo not given), the figure is -7.14%. Same read-out and setting: as for `CN(Cc1ccc(C(C)(C)C)cc1)Cc1cccc2ccccc12`, the figure is 2.55%. With `COc1ccc(-c2nc3ccc(C4=NNC(=O)CC4C)cc3[nH]2)cc1` (stereo not given), the “activation” value is -3.41%. As to `CC(C)Nc1ccc(NC(C)C)c2c1C(=O)c1ccccc1C2=O`, the “activation” value is -0.918%. With `O=[N+]([O-])c1cccc(S(=O)(=O)O)c1`, the “activation” value is 0.0051% [at 79.2 µM].

As for `c1ccc(-c2ccccn2)nc1`, the “activation” value was 12.3%.

For the compound `Cc1c(N)cccc1[N+](=O)[O-]`, the “activation” value was -4.57% [at 79.2 µM]. With `COc1cc2nc(N(C)CCCNC(=O)C3CCCO3)nc(N)c2cc1OC` (stereo not given), the “activation” value was 0.412% [at 29.2 µM]. In the case of `CN1CCC(=C2c3ccccc3Sc3ccccc32)CC1`, the “activation” value was 23%. On to `CCCCCCCC/C=C\CCCCCCCC(=O)OCC`, for which the “activation” value was 0.837%.

For the compound `CC(CSC(=O)c1ccccc1)C(=O)N1C[C@@H](Sc2ccccc2)C[C@H]1C(=O)O` (stereo not given in full), the “activation” value is -0.206%.
